This is an account of results in PubChem BioAssay (NCATS).

In assay [1] the target is Calcium and integrin-binding protein 1 (Homo sapiens) (UniProt Q99828). Put plainly: Primary qHTS for Identification of Calcium Integrin Binding Protein 1 (CIB1) Competitor (AID 1508620).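 Note: GST tagged CIB1 binding a fluorescein labelled alphaIIb integrin peptide tracer; top concentration of the series differs between compounds.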 Conditions: CIB1-GST / FITC-alphaIIb peptide fluorescence polarization; series mostly up to 57.7 µM. In a few lines:
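CIB1-GST (1 uM final) and compound incubated 15 min at room temperature before adding FITC-alphaIIb peptide tracer (100 nM final). Competition for binding read by fluorescence polarization (ex 480, em 540) after another 15 min at room temperature.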

Assay [2] is described as follows: Primary qHTS for small molecule stabilizers of the endoplasmic reticulum resident proteome: Secreted ER Calcium Modulated Protein (SERCaMP) assay (AID 1508630). Note: potency is the fitted concentration of half-maximal effect. Conditions: SH-SY5Y GLuc-SERCaMP (Gaussia luciferase released on ER calcium loss) secretion, thapsigargin, luminescence; series mostly up to 38.4 µM. An outline of the steps:
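The SH-SY5Y reporter protocol was run at 3 concentrations up to 38.3 uM (primary) or 11 concentrations (follow-up): 16 h compound, 100 nM thapsigargin for 4 h, then extracellular luciferase luminescence.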
(In general: In qHTS, concentration-response curves come from the screen itself.)

The structures appear in SMILES notation. Results filed as inconclusive are left out. A call without a number means that no potency is given here. The source made the active and inactive calls. Calls come from the whole dose curve; as a rule, active = well fitted curve in the direction sought with a large enough effect; inconclusive = small, poorly fitted or top-dose-only effect, or another doubt; inactive = no such curve, though single readings can be large; an effect the other way counts as inactive or inconclusive.

Calcium and integrin-binding protein 1 (Homo sapiens), sequence (Q99828 whole entry, looked up): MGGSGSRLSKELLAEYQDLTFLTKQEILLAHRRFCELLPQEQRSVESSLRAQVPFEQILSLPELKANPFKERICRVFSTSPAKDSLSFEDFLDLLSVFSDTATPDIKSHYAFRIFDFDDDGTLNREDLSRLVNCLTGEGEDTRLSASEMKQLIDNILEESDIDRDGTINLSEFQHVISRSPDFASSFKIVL

As for `CC(C)(C)C(=O)Oc1ccc2c(c1)nc(NC(=O)c1cccc([N+](=O)[O-])c1)n2CCCO`, the Potency result in assay [1] and in assay [2] was “inactive” in each case.
Regarding `COc1ccc(-n2c(C)c([N+](=O)[O-])c3ccc(O)cc32)cc1`, the Potency result in assay [1] and in assay [2] was “inactive” in each case.
For the compound `OC[C@H]1O[C@@H](n2cnc3c2NC=NC[C@@H]3O)C[C@H]1O`, the Potency result in assay [1] and in assay [2] was “inactive” in each case.
With `C[C@]12CC[C@@H]3c4ccc(O)cc4C[C@@H](CCCCCCCCCS(=O)CCCC(F)(F)C(F)(F)F)[C@H]3[C@H]1CC[C@H]2O` (some centres not stated), the Potency result in assay [1] and in assay [2] was “inactive” in each case.
As to `Cc1nnc(C(C)C)n1C1C[C@H]2CC[C@@H](C1)N2CC[C@H](NC(=O)C1CCC(F)(F)CC1)c1ccccc1` (some centres not stated), the Potency entry in assay [1] and in assay [2] was “inactive” each time.
As for `CC(C)C(=O)Oc1ccc(CO)cc1[C@H](CCN(C(C)C)C(C)C)c1ccccc1`, the Potency result in assay [1] and in assay [2] was “inactive” throughout.
On to `CC(C)C(C)C=CC(C)C1CCC2C3=CC=C4CC(O)CCC4(C)C3CCC21C` (configuration not stated), for which, in assay [1], the Potency result is “inactive”. Moreover, in assay [2], the Potency is 1490 nM (active).
Taken in the same sequence, the figures for `Nc1ncnc2c1nc(Cl)n2[C@@H]1O[C@H](CO)[C@@H](O)[C@@H]1O` were “inactive” and “inactive”.
Taken in the same sequence, the figures for `CCC(=O)O[C@]1(C(=O)CO)CC[C@H]2[C@@H]3CCC4=CC(=O)CC[C@]4(C)[C@@H]3CC[C@@]21C` were “inactive” and “inactive”.
Taken in the same sequence, the figures for `COc1ncc(-c2ccc3nccc(-c4ccnnc4)c3c2)cc1NS(=O)(=O)c1ccc(F)cc1F` were “inactive” and “inactive”.
As for `CCOC(CN1C(=O)[C@](CC(=O)Nc2ccc(C)cc2)(NC(=O)Nc2ccc(C)cc2)c2ccccc21)OCC`, the Potency result in assay [1] and in assay [2] was “inactive” throughout.
In the case of `N[C@H](CSC(c1ccccc1)(c1ccccc1)c1ccccc1)C(=O)O`, the Potency entry in assay [1] and in assay [2] was “inactive” in each case.
As for `C[C@]12CC[C@@H]3c4ccc(O)cc4CC[C@H]3[C@H]1C[C@@H](O)[C@H]2O`, the Potency entry in assay [1] and in assay [2] was “inactive” in each case.
For `CC(C)(C)COc1ccc(-n2cc(C(=O)O)cn2)cc1C#N`, the Potency result in assay [1] and in assay [2] was “inactive” in each case.
On to `Cc1[nH]c(C=C2C(=O)Nc3ccc(S(=O)(=O)Cc4c(Cl)cccc4Cl)cc32)c(C)c1C(=O)N1CCC[C@H]1CN1CCCC1`, for which the Potency entry in assay [1] and in assay [2] was “inactive” throughout.
For `CN1CCN(CCOc2cc(OC3CCOCC3)c3c(Nc4c(Cl)ccc5c4OCO5)ncnc3c2)CC1`, the Potency result in assay [1] and in assay [2] was “inactive” throughout.
With `COc1ccc(-c2coc3cc(O)ccc3c2=O)cc1`, the Potency result in assay [1] and in assay [2] was “inactive” throughout.
As to `CCOC1OC(=O)C[C@H]1NC(=O)[C@@H]1CCCN1C(=O)[C@@H](NC(=O)c1ccc(N)c(Cl)c1)C(C)(C)C` (some centres not stated), the Potency entry in assay [1] and in assay [2] was “inactive” each time.
Take `CC(C)C[C@H](CC(=O)O)C(=O)N[C@@H](Cc1c[nH]c2ccccc12)C(=O)N[C@@H](C)c1ccccc1`: the Potency entry in assay [1] and in assay [2] was “inactive” throughout.
As for `CC(C)n1cnc2c(NCCCCCCNC(=O)OC(C)(C)C)nc(NCCO)nc21`, the Potency result in assay [1] and in assay [2] was “inactive” throughout.
As to `O=C(Nc1c(Cl)cncc1Cl)c1ccc(OC(F)F)c(OCC2CC2)c1`, the Potency entry in assay [1] and in assay [2] was “inactive” each time.
Turning to `O=C(OCC#CCSc1nnc(-c2cccc3ccccc23)o1)c1cc2ccccc2s1`, the Potency entry in assay [1] and in assay [2] was “inactive” each time.
As to `O=C1c2c(O)cc(O)cc2O[C@H](c2cc(O)c(O)c(O)c2)[C@H]1O`, the Potency result in assay [1] and in assay [2] was “inactive” throughout.
For `O=C(N[C@@H](c1ccccc1)[C@@H]1CCCCN1)c1cccc(C(F)(F)F)c1Cl`, the Potency result in assay [1] and in assay [2] was “inactive” in each case.
In the case of `c1cc(-c2sc(-c3ccncc3)c(-c3ccncc3)c2-c2ccncc2)ccn1`, the Potency entry in assay [1] and in assay [2] was “inactive” throughout.
`CC=CC(=O)N(CC)c1ccccc1C`: the Potency entry in assay [1] and in assay [2] was “inactive” in each case.
On to `COc1ccc(-c2nc(N3CCOCC3)c3sc(CN(C)c4ncc(C(=O)NO)cn4)cc3n2)cn1`, for which the Potency entry in assay [1] and in assay [2] was “inactive” each time.
Turning to `O=c1cc(-c2cccc3c2Sc2ccccc2S3)oc(N2CCOCC2)c1`, the Potency result in assay [1] and in assay [2] was “inactive” each time.
As for `CC(C(=O)O)c1ccc(-c2ccccc2)c(F)c1` (configuration not stated), the Potency result in assay [1] and in assay [2] was “inactive” throughout.
Consider `COc1ccc2c3c1OC1C[C@@H](O)C=C[C@@]31CCN(C)C2` (some centres not stated), for which the Potency entry in assay [1] and in assay [2] was “inactive” each time.
As for `N#CC1(c2ccc(NC(=O)c3cccnc3NCc3ccncc3)cc2)CCCC1`, the Potency result in assay [1] and in assay [2] was “inactive” throughout.
Take `CCC(=O)NC[C@H](Cc1ccc(OCCc2nc(-c3ccccc3)oc2C)cc1)NC(C)=CC(=O)c1ccc(C(F)(F)F)cc1`: the Potency entry in assay [1] and in assay [2] was “inactive” in each case.
For the compound `CCCCCN(C)CCC(O)(P(=O)(O)O)P(=O)(O)O`, the Potency entry in assay [1] and in assay [2] was “inactive” each time.
Consider `O=C(O)c1ccccc1C(=O)Nc1ccc(-c2ccccc2)cc1`, for which the Potency entry in assay [1] and in assay [2] was “inactive” in each case.
As to `CNC1CCC(N(Cc2cccc(-c3ccncc3)c2)C(=O)c2sc3c(F)ccc(F)c3c2Cl)CC1` (configuration not stated), the Potency result in assay [1] and in assay [2] was “inactive” each time.
As to `C[N+]1(C)[C@@H]2CC(OC(=O)[C@H](CO)c3ccccc3)C[C@H]1[C@H]1O[C@@H]12` (some centres not stated), the Potency entry in assay [1] and in assay [2] was “inactive” each time.
